Results as given in PubChem BioAssay.
Calls of active or inactive are those of the source.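 Rule for the calls, unless noted: active = viability loss from added drug above about 55%, and viability with drug at most 40%, in both replicates (limit read from the data, passing the limit was not always enough); inconclusive = both conditions met in only one replicate; inactive = neither replicate meets both conditions.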

Assays:
[1] = reducers of endogenous Her2 protein level, primary screen, SKBR3 breast tumor cells, AlphaScreen, ATP viability (AID 461;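 active = Her2 level under about 52% in both replicate screens, with viability over 70% of control, limit read from the data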;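 for Her2 level: lower value means less Her2 protein in the cells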;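 for viability: percent of carrier control wells set as 100% viability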); conditions: 18-24 h, measured here: SKBR3 viability, ATP luminescence, at 10 µM
[2] = molecular target: Receptor tyrosine-protein kinase erbB-2 (Homo sapiens) (UniProt P04626); assay: as above; conditions: 18-24 h, at 10 µM, stronger effect = lower value
[3] = SK-BR-3 cell growth inhibitors, pilot screen, 24 h, human (AID 572;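 active = viability at or below 10% of carrier control in both of two separate runs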;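 note: compound exposure lasted between 18 and 24 h rather than exactly 24 h; 100% = carrier-treated control wells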); conditions: SK-BR-3 viability, CellTiter-Glo luminescence, at 10 µM, stronger effect = lower value
[4] = growth inhibitors of H69AR lung tumor, primary screen, human, duplicate replicates (AID 580;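 active = viability at or under a set limit in both replicates, limit being median viability minus 3 SD, cut at about 48% in these data, passing the limit was not always enough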;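 note: 100% = mean luminescence of untreated wells and 0% = no signal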); conditions: H69AR lung tumor cells viability, ATP luminescence, 72 h; at 10 µM; stronger effect = lower value
[5] = reversal of MRP1-mediated doxorubicin resistance, pilot screen, H69AR cells, doxorubicin co-treatment (AID 601); conditions: CellTiter-Glo, 72 h, at 10 µM; for differential viability (reversal): stronger effect = higher value
[6] = 384-well plate pilot, post-Golgi transport modulator project, inhibition of yeast transport mutant growth (AID 636; in the data active = inhibition above about 31%); conditions: absorbance 615 nm, about 18 h, stronger effect = higher value
[7] = growth suppression of yeast trafficking mutant, preliminary HTS, modulators of trafficking downstream of Golgi apparatus project, 1536-format plate, OD 615 nm (AID 637; in the data active = inhibition above about 30%); conditions: yeast transport mutant growth, absorbance 615 nm, 18 h; stronger effect = higher value
[8] = HUVEC growth inhibition – cell-based, human, primary screen (AID 575;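 active = viability at or below 30% in both replicate assays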;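 note: 100% = median of untreated cell wells with 0.1% DMSO on each plate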); conditions: HUVEC proliferation, CellTiter-Glo luminescence, 72 h; at 10 µM; stronger effect = lower value
[9] = H69AR cells + 2 uM doxorubicin, measured here: viability with 2 uM doxorubicin, stronger effect = lower value
[10] = H69AR cells, compound alone cytotoxicity

Sequence of Receptor tyrosine-protein kinase erbB-2 (Homo sapiens) (P04626 whole entry, looked up): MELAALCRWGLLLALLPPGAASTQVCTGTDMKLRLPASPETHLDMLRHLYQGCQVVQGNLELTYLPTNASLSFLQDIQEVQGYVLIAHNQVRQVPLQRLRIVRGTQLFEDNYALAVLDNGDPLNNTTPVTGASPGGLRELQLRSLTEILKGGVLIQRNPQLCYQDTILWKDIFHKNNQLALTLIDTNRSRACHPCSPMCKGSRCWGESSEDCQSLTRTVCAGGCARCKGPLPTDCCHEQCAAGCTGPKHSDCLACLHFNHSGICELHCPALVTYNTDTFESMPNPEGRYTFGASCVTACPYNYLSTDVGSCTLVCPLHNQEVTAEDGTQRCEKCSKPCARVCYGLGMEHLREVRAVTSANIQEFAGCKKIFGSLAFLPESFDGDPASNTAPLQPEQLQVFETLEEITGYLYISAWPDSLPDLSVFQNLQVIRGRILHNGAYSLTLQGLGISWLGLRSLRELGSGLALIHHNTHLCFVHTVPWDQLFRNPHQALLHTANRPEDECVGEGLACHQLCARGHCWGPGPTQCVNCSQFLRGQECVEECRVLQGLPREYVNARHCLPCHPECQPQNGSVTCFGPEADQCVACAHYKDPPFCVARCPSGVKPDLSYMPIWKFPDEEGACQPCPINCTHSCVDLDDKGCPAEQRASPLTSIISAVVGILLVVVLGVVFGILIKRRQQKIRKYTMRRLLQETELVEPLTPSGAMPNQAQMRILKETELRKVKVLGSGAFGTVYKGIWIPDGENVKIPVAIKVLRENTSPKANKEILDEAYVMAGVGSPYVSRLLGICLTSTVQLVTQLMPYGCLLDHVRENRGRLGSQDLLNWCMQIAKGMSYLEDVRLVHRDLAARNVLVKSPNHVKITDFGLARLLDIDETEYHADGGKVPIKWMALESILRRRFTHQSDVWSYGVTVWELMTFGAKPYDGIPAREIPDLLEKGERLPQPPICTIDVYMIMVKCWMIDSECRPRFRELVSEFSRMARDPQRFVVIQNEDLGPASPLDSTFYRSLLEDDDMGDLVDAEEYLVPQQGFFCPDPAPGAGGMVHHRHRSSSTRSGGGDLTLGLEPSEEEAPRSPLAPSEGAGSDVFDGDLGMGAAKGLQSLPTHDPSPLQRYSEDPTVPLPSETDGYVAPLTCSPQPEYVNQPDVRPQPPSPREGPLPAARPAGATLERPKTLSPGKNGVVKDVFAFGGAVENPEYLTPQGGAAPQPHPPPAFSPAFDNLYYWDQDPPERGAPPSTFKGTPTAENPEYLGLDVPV

Row | SMILES | viability [1] [%] | Her2 level [2] | viability [3] | viability [4] | differential viability (reversal) ([5]; H69AR cells + 2 uM doxorubicin) | viability [5, 9] [%] | viability [5, 10] [%] | inhibition [6] | inhibition [7] | viability [8]
1 | COc1ccccc1NC(=O)NCCCN1CCN(c2cccc(Cl)c2)CC1 | 77 | 70.5% (inactive) | 77% (inactive) | 72.6% (inactive) | -14.3% (inactive) | 86.8 | 72.6 | 4.4% (inactive) | -7.7% (inactive) | 
2 | CCc1ccc2oc(-c3cc(N)ccc3Cl)nc2c1 | 102 | 87.5% (inactive) | 102% (inactive) | 77.2% (inactive) | -12.2% (inactive) | 89.4 | 77.2 | -0.54% (inactive) | -4% (inactive) | 
3 | CCOC(=O)c1cnc(-n2nc(C)cc2C)nc1NC(C)c1ccccc1 (configuration not stated) | 153 | 65% (inactive) | 153% (inactive) | 10.1% (active) | -1.17% (inactive) | 11.3 | 10.1 | -3.16% (inactive) | 14.3% (inactive) | 
4 | CS(=O)(=O)c1ncc(Cl)c(C(=O)Nc2ccc(N3CCOCC3)cc2)n1 | 201 | 8% (active) | 201% (inactive) | 0.715% (active) | 0.355% (inactive) | 0.36 | 0.715 | -4.21% (inactive) | 3.65% (inactive) | 
5 | COc1ccc(-c2nc(N)nc(C)c2Oc2ccccc2Br)c(O)c1 | 96 | 74% (inactive) | 96% (inactive) | 5.08% (active) | -12.7% (inactive) | 17.8 | 5.08 | -4.34% (inactive) | 57.6% (active) | 
6 | CC(C)Cn1c(N)c(C(=O)NCc2cccs2)c2nc3ccccc3nc21 | 77 | 101% (inactive) | 77% (inactive) | 12% (active) | -5.04% (inactive) | 17.1 | 12 | 24.3% (inactive) | 12.1% (inactive) | 
7 | CCOC(=O)/C=C(\C)Sc1cc(=O)oc2ccccc12 | 94.5 | 47.5% (active) | 94.5% (inactive) | 6.09% (active) | 2.37% (inactive) | 3.73 | 6.09 | -0.92% (inactive) | 1.45% (inactive) | 
8 | COC(=O)c1ccc2c(=O)n(Cc3ccco3)c(SCC(=O)Nc3ccc(C)c(Cl)c3)nc2c1 | 77.5 | 59.5% (inactive) | 77.5% (inactive) | 8.06% (active) | -2.23% (inactive) | 10.3 | 8.06 | -1.71% (inactive) | -2.7% (inactive) | 
9 | NC(=O)c1cc(-c2ccccc2)nc(N2CCOCC2)n1 | 102 | 69.5% (inactive) | 102% (inactive) | 84.4% (inactive) | 12.1% (inactive) | 72.3 | 84.4 | -2.97% (inactive) | -6.35% (inactive) | 
10 | CCOC(=O)c1cnn(-c2ncnc3c2cnn3Cc2ccccc2)c1N | 99.5 | 84.5% (inactive) | 99.5% (inactive) | 17.2% (active) | -14.3% (inactive) | 31.5 | 17.2 | -5.33% (inactive) | -2.58% (inactive) | 
11 | Clc1ccc(Cl)c(-c2nn3c(COc4ccccc4)nnc3s2)c1 | 96 | 69% (inactive) | 96% (inactive) | 72.9% (inactive) | 1.02% (inactive) | 71.9 | 72.9 | -5.07% (inactive) | 5.32% (inactive) | 
12 | COc1cc2c(N3CCOCC3)cc(O)c(CC(=O)Nc3ccccc3)c2cc1OC | 90.5 | 98.5% (inactive) | 90.5% (inactive) | 75.3% (inactive) | -14% (inactive) | 89.3 | 75.3 | -5.32% (inactive) | -6.89% (inactive) | 
13 | Cc1cccc(Nc2ncc3c(n2)CC(c2ccco2)CC3=O)c1 (configuration not stated) | 81.5 | 83% (inactive) | 81.5% (inactive) | 75.5% (inactive) | -2.41% (inactive) | 77.9 | 75.5 | 0.26% (inactive) | 4.17% (inactive) | 
14 | O=C(CN1CCC(c2nc3ccccc3s2)CC1)NCc1cccs1 | 110 | 91% (inactive) | 110% (inactive) | 85.3% (inactive) | -3.33% (inactive) | 88.6 | 85.3 | -0.8% (inactive) | 6.72% (inactive) | 
15 | CCOC(=O)c1ccccc1NC(=O)c1c(O)c2ccccc2n(CC)c1=O | 89 | 90% (inactive) | 89% (inactive) | 71.3% (inactive) | -11.1% (inactive) | 82.3 | 71.3 | -6.85% (inactive) | 0.16% (inactive) | 
16 | C=C(C)COc1ccc(-c2nc(N)ncc2-c2ccc(OC)cc2)c(O)c1 | 160 | 73% (inactive) | 160% (inactive) |  | 1.44% (inactive) | 31.8 | 33.2 | -1.56% (inactive) | 7.17% (inactive) | 
17 | CCN1CCN(Cc2nc3c(c(=O)[nH]c(=O)n3C)n2Cc2ccccc2Cl)CC1 | 80.5 | 114% (inactive) |  | 92% (inactive) | -4.17% (inactive) | 96.2 | 92 | -0.51% (inactive) | -3.17% (inactive) | 87.9% (inactive)
